Inhibition data for 99 compounds are collected here from PubChem BioAssay AID640 (Columbia University Molecular Screening Center, 2007).

Out of some 96,000 compounds screened, about 200 (0.21%) were called active. This is one part of a sample in which actives are shown more often than they occur. Unmarked numbers belong to inactive results.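 The calls were made as follows: active = inhibition at 2 µM at or above a set limit, the screen mean plus 3 SD (cut at about 24% in these data); inactive = the rest.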

Sequence of Tyrosine-protein phosphatase non-receptor type 22 (Homo sapiens) (Q9Y2R2 whole entry, looked up, the tested form may be a part): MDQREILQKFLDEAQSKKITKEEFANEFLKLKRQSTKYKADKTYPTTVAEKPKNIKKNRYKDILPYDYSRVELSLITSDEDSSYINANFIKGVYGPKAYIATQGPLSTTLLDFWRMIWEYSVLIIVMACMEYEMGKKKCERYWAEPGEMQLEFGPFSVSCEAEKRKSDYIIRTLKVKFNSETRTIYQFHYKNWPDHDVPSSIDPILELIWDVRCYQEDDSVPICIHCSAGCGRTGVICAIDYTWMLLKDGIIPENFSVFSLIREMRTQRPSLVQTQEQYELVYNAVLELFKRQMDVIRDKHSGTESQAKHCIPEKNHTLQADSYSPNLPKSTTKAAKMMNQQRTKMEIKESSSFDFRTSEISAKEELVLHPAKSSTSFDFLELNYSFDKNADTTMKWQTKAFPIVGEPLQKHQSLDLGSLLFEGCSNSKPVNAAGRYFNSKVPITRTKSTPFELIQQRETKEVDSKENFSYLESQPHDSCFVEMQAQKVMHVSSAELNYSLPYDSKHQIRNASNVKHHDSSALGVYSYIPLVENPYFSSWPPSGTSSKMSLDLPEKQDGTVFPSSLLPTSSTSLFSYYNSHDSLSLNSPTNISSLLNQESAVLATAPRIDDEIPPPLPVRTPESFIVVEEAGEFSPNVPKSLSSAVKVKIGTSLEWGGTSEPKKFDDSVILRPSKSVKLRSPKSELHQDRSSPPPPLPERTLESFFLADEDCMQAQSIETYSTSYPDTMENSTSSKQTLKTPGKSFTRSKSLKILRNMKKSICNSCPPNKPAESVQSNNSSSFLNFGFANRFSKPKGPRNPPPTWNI

The test addresses Tyrosine-protein phosphatase non-receptor type 22 (Homo sapiens) (UniProt Q9Y2R2). The test is described as follows: blockers of human LYP enzyme activity – biochemical, DiFMUP fluorescence, 2 µM, primary screen (AID 640).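 Also: 0% = DMSO with enzyme and 100% = enzyme fully blocked by orthovanadate.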 To be noted: recombinant LYP catalytic domain, at 2 µM, active compounds read high.
In the case of `CCNc1nc(NC(C)C)nc(OCCOC(=O)c2ccccc2)n1`, the inhibition was -0.4%. In the case of `CCC(=O)Oc1cccc(C(=O)Nc2ccc(-c3nnc(-c4ccco4)o3)cc2)c1` it was 8.1%; in that of `O=C(Nc1ccc2sc3ccccc3c(=O)c2c1)c1ccccc1Cl`, 1.6%.

`c1ccc(CSc2ncnc3c2sc2nc(N4CCOCC4)c4c(c23)CCCC4)cc1`: the inhibition is 10.1%. In the case of `CCCCN(CC)CCCNC(=O)CS(=O)(=O)Cc1nc(-c2cccc(OC)c2)oc1C`, the inhibition is 4.8%. For `COc1ccc(/C(O)=C2\C(=O)C(=O)N(Cc3ccco3)C2c2ccc(OC)cc2OC)cc1` (centres undefined), the inhibition was 3%. In the case of `CCSc1nnc(NC(=O)Cc2ccccc2OC)s1` it was 15.4%. As to `Cc1ccccc1C(=O)N1CCC(C(=O)Nc2ccc(S(=O)(=O)N(C)C(C)C)cc2)CC1`, the inhibition was 3.5%. In the case of `O=C(NCc1ccco1)C1(c2ccc(Cl)cc2)CCCC1` it was -8.9%; in that of `COc1ccc(-c2noc(CSc3ccc(C)cc3)n2)cc1`, 6.7%.

On to `CCn1nccc1C(=O)Nc1ccc(Cl)c(Cl)c1`, for which the inhibition is -0.3%. Take `CCC(=O)NCCc1nc2ccccc2n1CC`: the inhibition is -1%. As for `Cc1ccc2oc(=O)c3cnn(CC(=O)N(Cc4ccco4)C4CCCCC4)c3c2c1`, the inhibition is 3.6%. On to `CCOC(=O)C1=C(C)NC(SC)=NC1c1ccccc1` (centres undefined), for which the inhibition is -0.6%. In the case of `Cc1ccc(OCC(=O)Nc2cccc3c2CCCC3)cc1C` it was 10%. In the case of `COc1cccc(-c2nnc(NC(=O)c3ccc(S(=O)(=O)N(CC(C)C)CC(C)C)cc3)o2)c1` it was 24.4% (active); in that of `COc1ccc(CN2CCn3ncc(C(=O)Nc4ccc(Cl)cc4Cl)c3C2=O)cc1`, -3.3%; in that of `CCCCN1C(=O)/C(=C2/C=CC=CN2C)SC1=S`, -5.6%.

Turning to `COC(=O)CNS(=O)(=O)c1ccc(OC)cc1`, the inhibition was -2.1%. For the compound `O=C(Nc1ccccc1[N+](=O)[O-])C1C(c2ccccc2)=C1c1ccccc1`, the inhibition is -0.6%. With `CCn1nc(C)c(NC(=O)/C=C/c2ccc(OC)c(COc3ccc(Br)cc3)c2)c1C`, the inhibition was 13.3%.

Turning to `O=S(=O)(NN=C1CCCCCCC1)c1ccc(Br)cc1`, the inhibition is 6.1%. Consider `Brc1ccc(-c2nnc(-c3ccccc3)o2)o1`, for which the inhibition was -8.3%. Consider `CCc1ccc2c(c1)C1(NN=C(c3ccccc3)S1)C(=O)N2` (centres undefined), for which the inhibition is 15.3%. For `CC(C)(C)NS(=O)(=O)c1ccc(NC(=O)NC2CCCCC2)cc1`, the inhibition is 13%. Take `O=C(Nc1cccc2ncccc12)C(Cl)(Cl)Cl`: the inhibition was -4%. Take `O=C(CCCN1C(=O)c2ccccc2C1=O)Oc1ccc(Cl)cc1`: the inhibition was 4.1%. In the case of `CCCCc1nnc(NC(=O)CS(=O)(=O)Cc2ccccc2)s1` it was 3.6%. `Cc1ccc(-c2nc3ccccc3[nH]2)cc1N`: the inhibition is 0.9%. As to `CCOc1c2ccc(C(=O)NC3CCCc4ccccc43)cc2nn1CC` (centres undefined), the inhibition is -7.5%.

Consider `CCOc1ccc(N=C2NC(=O)S/C2=C\c2ccc(O)cc2)cc1`, for which the inhibition is -3.4%. On to `O=C(c1ccc2c(c1)OCO2)N1CCN(C(=O)c2ccco2)CC1`, for which the inhibition is -5%.

For the compound `Cc1cccc(-n2ncc(C#N)c2-n2cccc2)c1`, the inhibition was -13.4%.

As to `Cc1csc2ncc(C(=O)N(Cc3ccccc3)c3ccccn3)c(=O)n12`, the inhibition is -3.8%. For `COc1ccccc1NC(=O)CSc1nnc(C)n1CC1CCCO1` (centres undefined), the inhibition was -14.6%. Turning to `Cc1ccc(S(=O)(=O)N(CC(=O)N2CCc3ccccc3C2)c2cccc(Cl)c2)cc1`, the inhibition was 4.6%. Regarding `CCOC(=O)c1c(C)nc2c(c1C)c(=O)oc1ccccc12`, the inhibition was -31.8%.

Consider `CCSc1nc(-c2ccc(OC)cc2)cc(-c2ccc(OC)cc2)c1C#N`, for which the inhibition is -15.9%. On to `Clc1ccc(C2=CSC3=Nc4cccc5cccc(c45)N23)cc1`, for which the inhibition is 13.9%. Consider `CCOC(=O)c1ccc(COC(=O)CCc2nc(-c3ccccc3)c(-c3ccccc3)o2)cc1`, for which the inhibition is 10.3%.

As to `CCCCNC(=O)C1(c2ccc(OC)cc2)CCOCC1`, the inhibition was 6.4%. Consider `Cc1cc(/C=C2/SC(=O)N(CC(=O)OC(C)C)C2=O)c(C)n1C`, for which the inhibition is 9.2%. For the compound `COC(=O)CSc1nnc(-c2cccnc2)o1`, the inhibition was 4.2%. In the case of `COC(=O)c1nc2ccccc2s1`, the inhibition is -12%. For `O=C(CN1CCN(S(=O)(=O)c2ccc(Cl)s2)CC1)NCc1ccc(Cl)cc1`, the inhibition is -18.4%. In the case of `Cc1cc(C)c(NC(=O)CN2CCOCCOCCOCCOCC2)c(C)c1`, the inhibition was 3.4%. `Cc1cc2c(cc1C)N(C(=O)CN1C(=O)c3ccccc3C1=O)C(C)(C)c1ssc(=S)c1-2`: the inhibition was 2.3%.

Consider `Cc1nc(NC(=O)CN(C)S(=O)(=O)c2ccc(Cl)cc2)sc1C`, for which the inhibition is 6.8%. Take `C=CCN1C(=O)C(Cc2cccc(Cl)c2)S/C1=N/N=C/c1ccco1` (centres undefined): the inhibition was 8.9%. Turning to `CCOc1ccccc1NC(=O)C1CCCN(C(=O)Nc2ccccc2)C1` (centres undefined), the inhibition is -6%. As for `CCCn1c(C(Cc2ccccc2)NC(=O)COC)nc2ccccc21` (centres undefined), the inhibition was -7.4%. As for `c1ccc(-c2nccc(-c3ccc(-n4cnc5ccccc54)cc3)n2)nc1`, the inhibition was 39.8% (active).

On to `O=C(c1cccc(F)c1)N1CCN(c2ccc([N+](=O)[O-])c(N3CCCCC3)c2)CC1`, for which the inhibition is 8.1%. In the case of `CN1CCN(C(=O)Cn2c(C(F)(F)F)nc3ccccc32)CC1` it was 1.3%. With `Cc1ccc(Cl)cc1NC(=O)COC(=O)C1CCCCC1`, the inhibition is -5.7%. In the case of `O=C(NCCCCc1ccccc1)C1CC(c2ccc([N+](=O)[O-])cc2)=NO1` (centres undefined) it was -3.2%; in that of `O=C(N/N=C/c1ccsc1)c1cc(O)cc(O)c1`, 4.4%; in that of `O=C(c1cccc2ccccc12)N1CCN(c2ccccc2F)CC1`, -10.2%. Regarding `CC1CCCCN1S(=O)(=O)c1ccc(C(=O)Nc2nnc(-c3cccs3)o2)cc1` (centres undefined), the inhibition is 17.2%. Turning to `CCOc1cc(C(=O)Nc2c(C)ccc3nsnc23)cc(OCC)c1OCC`, the inhibition was -14.9%. Take `CC1CCc2c(nc3ncnn3c2Nc2ccc(OC(F)(F)F)cc2)C1` (centres undefined): the inhibition is 16.7%.

Consider `COC(=O)CNC(c1ccccc1Cl)c1cc(Br)ccc1NC(=O)CCN1CCOCC1` (centres undefined), for which the inhibition is 7.7%. In the case of `CCOC(=O)CN(Cc1ccc(OC)c(OC)c1)S(=O)(=O)c1ccc(OC)cc1` it was 4.6%; in that of `CCOCCCNC(=O)C(NC(=O)c1ccc(=O)[nH]c1)c1ccc(C)cc1` (centres undefined), 3%; in that of `COC(=O)C1=C(Nc2ccc(C)cc2)C=C(C)C(C(=O)OC)C1c1ccc(F)cc1` (centres undefined), -3.3%.

Regarding `COc1ccc(OCC(=O)NN2Cc3ccccc3C2=N)cc1`, the inhibition was 8.2%. In the case of `Cc1sc2nc(SCC(N)=O)n(C)c(=O)c2c1C` it was -1%; in that of `N#CC1=C(N)N(c2ccc(F)cc2)C(=O)C1`, 7%. With `Cc1ccc(OCC(=O)N/N=C\c2ccco2)c(C)c1`, the inhibition was -4.2%. Take `CS(=O)(=O)N(CC(=O)Nc1ccc(Cl)c(Cl)c1)C1CCCCC1`: the inhibition was -10%. On to `CCOC(=O)c1cnc(SCC(=O)Nc2cccc(OC)c2)nc1N`, for which the inhibition was -12.3%. `CCOC(=O)C1=C(CSc2nnnn2C)N(C)C(=O)NC1c1ccccc1` (centres undefined): the inhibition was 6.4%. Consider `CCC(C)NC(=O)CSC1=Nc2ccccc2C2=NC(CCC(=O)NCc3ccco3)C(=O)N12` (centres undefined), for which the inhibition was 6.7%.

Turning to `COc1cc(CNCc2cccs2)cc(Br)c1OC`, the inhibition was 1.7%.

In the case of `COc1ccc(CCN2C(=O)C3CC=C(C)CC3C2=O)cc1OC` (centres undefined), the inhibition is 3.1%. Turning to `CC(c1ccco1)N(C(=O)Nc1ccccc1)C1CCCCC1` (centres undefined), the inhibition is -2%.

Regarding `O=C(Nc1ccccc1C(=O)NCCCn1ccnc1)c1ccc(Cl)cc1Cl`, the inhibition was 4.3%. In the case of `COCCN(C(=O)c1ccco1)c1nnc(-c2ccc(OC)cc2)s1` it was 10.8%; in that of `O=C(/C=C/Sc1ncn[nH]1)c1ccc(Cl)cc1`, -5.9%; in that of `Clc1ccccc1SCc1nc2ccccc2[nH]1`, 2.7%. Turning to `Cn1nnnc1SCC(=O)Nc1ccccc1C(=O)NC1CC1`, the inhibition was 11.6%. Take `O=C1CCCC2=C1C(c1ccccc1)n1c(s/c(=C/c3cccc(F)c3)c1=O)=N2` (centres undefined): the inhibition was 3.1%.

As for `O=C1Nc2cc(Cl)c(Cl)cc2N(O)N1c1cc(Cl)cc(Cl)c1`, the inhibition was -15.4%. In the case of `Cc1oc(-c2ccccc2Cl)[n+]([O-])c1C` it was -4.8%; in that of `CCOc1c2ccc(C(=O)NCc3ccc4c(c3)OCO4)cc2nn1C`, -4.3%; in that of `CC(C)c1nc(-c2ccccn2)no1`, 4%. Regarding `Cc1ccc(CN(C(=O)c2sc3ccccc3c2Cl)C2CCS(=O)(=O)C2)cc1` (centres undefined), the inhibition is 3.5%. In the case of `COc1ccc(Br)cc1CN1CCN(C(=O)c2cccc(OC)c2OC)CC1` it was 0.1%; in that of `O=C(c1ccc(F)cc1)c1c[nH]c(C(=O)NCc2cccnc2)c1`, -21.4%. In the case of `O=C(/C=C/NNC(=O)c1cccc(Br)c1)c1ccccc1`, the inhibition is 5.3%.

As for `O=c1onc(-c2cccs2)n1Cc1ccccc1`, the inhibition was 6.3%. For `C=CCOC(=O)C1=C(C)NC(SCC(=O)OCC)=C(C#N)C1c1ccc(C)cc1` (centres undefined), the inhibition is -1.5%. On to `O=C(CCl)NNc1cccc(Cl)n1`, for which the inhibition is 2.9%.

`O=C(ON=C1CCN(S(=O)(=O)c2ccccc2)CC1)c1ccc(Cl)cc1`: the inhibition was -19.3%. As to `Cc1cc(S(=O)(=O)NC2CCCCC2)ccc1OCC(=O)NCc1cccnc1`, the inhibition was -9.7%. With `Cc1nc2cc(NC(=O)NCc3ccccc3)ccc2o1`, the inhibition is -5.6%. As to `COc1cc(OC)cc(-c2cc3nc(C4CCN(C(=O)OC(C)(C)C)CC4)cc(=O)n3[nH]2)c1`, the inhibition was -4.9%. In the case of `CCCn1nnc(NC(=O)COc2ccc(CC)cc2)n1` it was 14.5%; in that of `Cc1ccc(-n2c(C)cc(/C=N/Nc3ccc([N+](=O)[O-])cn3)c2C)c(C)c1`, 11.5%.
